PubChem BioAssay (NCATS)
Inconclusive results are not listed. Active and inactive are the calls of the source. Unless noted, calls follow the shape of the dose curve; as a rule, active = well fitted curve in the direction sought with a large enough effect; inconclusive = small, poorly fitted or top-dose-only effect, or another doubt; inactive = no such curve, though single readings can be large; an effect the other way counts as inactive or inconclusive.

Assays:
[1] = qHTS profiling for inhibitors of Plasmodium falciparum (HB3) proliferation (AID 743324); details: Plasmodium falciparum HB3 blood-stage proliferation; at 28.7 µM (top of the series) unless noted;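 also: 100% = DMSO vehicle wells and 0% = artemisinin-treated control wells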
How it was run: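 SYBR Green fluorescence (485 ex/535 em) of lysed cultures, incubated overnight at room temperature in the dark, quantifies parasite DNA. Infected erythrocytes at 0.3% parasitemia and 2.5% hematocrit were exposed 72 h; values normalized to DMSO and 0.29 uM artemisinin controls.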

[2] = qHTS profiling of the MIPE4 collection as inhibitors of Plasmodium falciparum (3D7) proliferation (AID 743344; call rule not given here;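 also: scaled between DMSO vehicle wells and 0.29 µM artemisinin as full inhibition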); details: P. falciparum 3D7 in erythrocytes, SYBR Green DNA fluorescence, 72 h; at 28.5 µM (top of the series) unless noted
How it was run: (§1)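 Parasite DNA was quantified by SYBR Green I fluorescence (ex 485, em 535 nm) after overnight lysis in saponin/Triton buffer at room temperature. Cultures at 0.3% parasitemia and 2.5% hematocrit were first exposed to compound for 72 h at 37 C; signals were normalised to artemisinin (0.29 uM) and vehicle wells.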

[3] = qHTS profiling of the MIPE4 collection as inhibitors of Plasmodium falciparum (DD2) proliferation (AID 743345; call rule not given here); details: P. falciparum Dd2 in erythrocytes, SYBR Green DNA, 72 h; at 28.5 µM (top of the series) unless noted
How it was run: as §1

[4] = qHTS profiling of the MIPE4 collection as inhibitors of Plasmodium falciparum (DD2) proliferation (Rep 2) (AID 743346; call rule not given here); details: P. falciparum Dd2 in erythrocytes, SYBR Green DNA, 72 h; at 28.5 µM (top of the series) unless noted
How it was run: as §1

[5] = qHTS profiling of the MIPE4 collection as inhibitors of Plasmodium falciparum (HB3) proliferation (AID 743347; call rule not given here;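 also: plate controls were DMSO vehicle wells for no effect and artemisinin wells for full effect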); details: P. falciparum HB3 in erythrocytes, SYBR Green DNA, 72 h; at 28.5 µM (top of the series) unless noted
How it was run: as §1

[6] = High-throughput drug toxicity screening in the BPDCN cell line Gen2.2 (AID 1224824; call rule not given here;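 also: cells exposed to compounds for 48 h before reading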); details: Gen2.2 BPDCN cells; at 45.8 µM (top of the series) unless noted
How it was run: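 Seed 500 exponentially growing Gen2.2 cells/well; add compounds by pin tool; incubate 48 h, 37 °C, 5% CO2; add CellTiter-Glo, 15 min RT; read luminescence. % activity vs DMSO (100%) and bortezomib (0%).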

[7] = High-throughput drug toxicity screening in the BPDCN cell line Cal-1 (AID 1224825; call rule not given here); details: Cal-1 BPDCN cell viability, qHTS; at 45.8 µM (top of the series) unless noted
How it was run: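 Viability of the BPDCN line Cal-1 is measured as ATP-based luminescence (CellTiter-Glo) following 48 h incubation with compounds. Percent activity uses DMSO-treated wells as 100% and 9.2 uM bortezomib as 0%.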

[8] = qHTS assay for measurement of the activity of small molecule inhibitors on Zika virus induced Caspase-3 activity in human iPSC derived neural progenitor cells (hNPCs) (AID 1224857); also: nearly all actives have a fitted effect of over 65% in size; also: potency is read from the fitted curve at half-maximal effect
How it was run: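 Percent inhibition of virus-induced caspase-3/7 luminescence (Caspase-Glo), scaled between uninfected cells and Zika-infected cells. hNPCs received compound 1 hr before ZIKV at 2 FFU/cell, with 6 hours infection at 37 C.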

[9] = qHTS assay for measurement of the activity of small molecule inhibitors on Zika virus induced Caspase-3 activity in human astrocytoma cells (AID 1224859);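 also: plate controls were ZIKV-infected untreated cells for no effect and uninfected cells for full effect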
How it was run: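 Luminescent caspase-3/7 read-out (30 min reagent, room temperature) in human SNB-19 cells infected 6 h with ZIKV (2 FFU/cell) after 1 h compound pre-incubation; Data were normalised to uninfected and infected wells.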

[10] = qHTS Screen of the MIPE 4.0 Collection Against Ewings Sarcoma (TC71) (AID 1259253); also: potency is read from the fitted curve at half-maximal effect; nearly all actives have a fitted effect of over 40% in size
How it was run: (§2)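 Measured: ATP luminescence (CellTiter-Glo) 10 min after reagent addition, following 48 h drug treatment. Relative luciferase units converted to percent activity, with no-cell wells as full and DMSO wells as zero inhibition.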

[11] = qHTS Screen of the MIPE 4.0 Collection Against Ewings Sarcoma (EW8) (AID 1259255); also: potency is read from the fitted curve at half-maximal effect; nearly all actives have a fitted effect of over 35% in size
How it was run: as §2

[12] = qHTS Screen of the MIPE 4.0 Collection Against Ewings Sarcoma (TC32) (AID 1259256); also: nearly all actives have a fitted effect of over 45% in size; also: potency is read from the fitted curve at half-maximal effect
How it was run: as §2

[13] = Identifying Small Molecule Inhibitors of Pancreatic Cancer Stem Cells (A2780, Spheroid) (AID 1259357); details: Potency: A2780 spheroid viability; also: potency is read from the fitted curve at half-maximal effect;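 also: spheroids pre-formed over 14 days in stem cell medium on hydrogel; compound exposure lasted 48 h before the ATP luminescence read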
How it was run: (§3)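 Adherent (2D) versus sphere (3D) formats; spheres generated 14 d in SCM beforehand. Compound transferred by pin tool after 4 h, 48 h incubation, CellTiter-Glo endpoint.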

[14] = Identifying Small Molecule Inhibitors of Pancreatic Cancer Stem Cells (SN12C, Adherent) (AID 1259358);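 also: cell survival measured after 48 h of compound exposure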; also: potency is read from the fitted curve at half-maximal effect
How it was run: (§4)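 After a 4 h attachment period, compounds were pinned into wells and cultures held 48 h under standard incubator conditions. Viability was then measured as CellTiter-Glo luminescence following 10 min at room temperature.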

[15] = Identifying Small Molecule Inhibitors of Pancreatic Cancer Stem Cells (SN12C, Spheroid) (AID 1259360); details: Potency: SN12C spheroid viability; also: potency is read from the fitted curve at half-maximal effect;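 as to viability (% of control): 100% = DMSO-treated cells and 0% = wells without cells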
How it was run: as §3

[16] = Identifying Small Molecule Inhibitors of Pancreatic Cancer Stem Cells (A278, Adherent) (AID 1259361);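 also: viability read after 48 h compound exposure; nearly all actives have a fitted effect of over 35% in size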
How it was run: as §4

[17] = Identifying Small Molecule Inhibitors of Pancreatic Cancer Stem Cells (Panc1, Spheroid) (AID 1259359);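 also: potency is read from the fitted curve at half-maximal effect; compound exposure lasted 48 h before reading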
How it was run: as §3

[18] = qHTS Screen of the MIPE 4.0 Collection Against Ewings Sarcoma (RDES) (AID 1259252); also: potency is read from the fitted curve at half-maximal effect; nearly all actives have a fitted effect of over 35% in size
How it was run: as §2

| Compound | remaining proliferation (% of control), lower = more inhibition [1] [%] | parasite growth, % of DMSO control [2] [%] | parasite growth remaining, % of DMSO control (lower = more inhibition) [3] [%] | parasite growth, % of control (lower = inhibition) [4] [%] | growth, % of control [5] [%] | cell viability, % of control (lower = more cytotoxic) [6] [%] | viability (% of control) [7] [%] | Potency [8] | Potency [9] | Potency [10] | Potency [11] | Potency [12] | Potency [13] | Potency [14] | Potency [15] | IC50 (viability decrease) [16] | Potency [17] | Potency [18] |
| --- | --- | --- | --- | --- | --- | --- | --- | --- | --- | --- | --- | --- | --- | --- | --- | --- | --- | --- |
| C[C@@H](O[C@H]1OCCN(Cc2n[nH]c(=O)[nH]2)[C@@H]1c1ccc(F)cc1)c1cc(C(F)(F)F)cc(C(F)(F)F)c1 | 9.06 | 26.5 | 52.9 | 66.5 | 34.2 | 39.1 | 16.1 | 8.33 µM (active) | inactive | 20.9 µM (active) | 26.4 µM (active) | 16.6 µM (active) | 18.7 µM (active) | 18.7 µM (active) | 20.9 µM (active) | 16.6 µM (active) | – | – |
| CNC(=O)c1cc(Oc2ccc(NC(=O)Nc3ccc(Cl)c(C(F)(F)F)c3)c(F)c2)ccn1 | 1.38 | 5.25 | 33.1 | 11.8 | 4.74 | 16.6 | 31.5 | inactive | inactive | 20.9 µM (active) | 20.9 µM (active) | 20.9 µM (active) | – | – | 18.7 µM (active) | 16.6 µM (active) | 20.9 µM (active) | – |
| COc1cc2c(cc1OC)[C@@H]1Cc3ccc(OC)c(OC)c3CN1CC2 | – | 25.7 | 36.6 | 26.7 | – | 132 | 20.2 | inactive | inactive | – | – | – | – | – | – | – | – | 7.43 µM (active) |
| Cc1c(C(=O)Nc2ccc(N3C[C@@H](C)O[C@@H](C)C3)nc2)cccc1-c1ccc(OC(F)(F)F)cc1 | 55.5 | 54.5 | 72.7 | 54.1 | 46.7 | 10.2 | 53.5 | inactive | inactive | – | – | – | inactive | inactive | – | – | – | 13.2 µM (active) |
| C[C@H](c1ccc(F)cc1CCCC(=O)O)N(c1cc(F)ccc1F)S(=O)(=O)c1ccc(Cl)cc1 | – | 48.3 | 42.9 | 35.7 | 47.7 | 144 | 92.6 | inactive | inactive | – | – | – | – | – | – | – | – | 18.7 µM (active) |
| O=C(O)c1ccc(O)c2ncc(N3CCOCC3)cc12 | – | 15.1 | – | 16.8 | 11 | 110 | 100 | inactive | inactive | – | – | – | – | inactive | inactive | – | – | 26.4 µM (active) |
| Cc1ccc2c(c1)C(=O)[C@]1(O)CCN(c3ccccc3)C1=N2 | – | 70.4 | 90.7 | 89.8 | 76.8 | 91 | 34.3 | inactive | inactive | 18.7 µM (active) | 18.7 µM (active) | inactive | – | – | – | – | – | – |
| CNC(=O)c1ccc2c(C(=Nc3cccc(CN(C)C)c3)c3ccccc3)c(O)[nH]c2c1 | – | 19.9 | 18.6 | – | 19 | 4.19 | 19.6 | inactive | inactive | – | – | inactive | – | – | – | – | – | 16.6 µM (active) |
